HepG2 viability: kills HepG2 cells in TGF-b inhibitor counter-screen. Potency, µM (doses to about 46.1 µM), inactives show at the highest dose activity change, negative = cytotoxicity, usual class: cytotoxic. AID 588856. HepG2 CAGA-GFP viability, ATP luminescence, 18 h. hit rate 0.76% among 410,000; also: potency is read from the fitted curve at half-maximal effect
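CellTiter-Glo luminescence gave cytotoxicity after 18 hours at 37 degrees C. The cells were HepG2 CAGA-GFP in 1% FBS DMEM, stimulated with 500 pg/mL TGF-beta after compound addition. %Activity was normalised to no-cell wells (complete cell-killing) and DMSO (no toxicity), and curves were fitted and classified.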
TDP1 cell noCPT: qHTS for Inhibitors of human tyrosyl-DNA phosphodiesterase 1 (TDP1): qHTS in cells in absence of CPT; DT40 Tdp1-/- hTDP1 cells, no CPT, ATP luminescence, 48 h; Potency, µM (top dose mostly 46.2 µM), for inactives: top-dose activity change, negative = growth inhibition, hits mostly inhibitors; hit rate 15% among 420,000; AID 686978, 2013; also: potency is read from the fitted curve at half-maximal effect; % is scaled to controls: 0 for no effect and ±100 for the full control effect; nearly all actives have a fitted effect of over 55% in size
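No-CPT arm: Tdp1-/-;hTDP1 DT40 cells (400/well) plus compounds, incubated ≥48 hr at 37 °C. Readout CellTiter-Glo luminescence.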
DT40 TDP1 CPT: DT40-hTDP1 cell growth loss with CPT; chicken DT40 Tdp1-/-;hTDP1 cells + 20 nM CPT, ATP luminescence, 48 h; Potency, µM (doses to about 46.2 µM), for inactives: at the highest dose activity change, negative = growth inhibition, actives largely listed as inhibitors; hit rate 12% among 420,000; AID 686979; also: potency is read from the fitted curve at half-maximal effect; % is scaled to controls: 0 for no effect and ±100 for the full control effect; nearly all actives have a fitted effect of over 55% in size
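Chicken DT40 Tdp1-/- cells stably complemented with human TDP1 were seeded at 400 cells/well in medium containing 20 nM camptothecin, exposed to pin-transferred compounds, and grown at 37 °C for at least 48 hr. Viability was read as ATP luminescence.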
ASM inhibitor: blocks human secretory acid sphingomyelinase. AID 504937. P17405. hit rate 0.006% among 340,000. Potency, µM (top dose mostly 57.5 µM), for inactives: at the highest dose activity change, negative = inhibition, usual class: inhibitors. placental ASM, HMU-PC fluorogenic substrate, 60 min; also: potency is read from the fitted curve at half-maximal effect
Target sequence (P17405 47-631 limits assumed): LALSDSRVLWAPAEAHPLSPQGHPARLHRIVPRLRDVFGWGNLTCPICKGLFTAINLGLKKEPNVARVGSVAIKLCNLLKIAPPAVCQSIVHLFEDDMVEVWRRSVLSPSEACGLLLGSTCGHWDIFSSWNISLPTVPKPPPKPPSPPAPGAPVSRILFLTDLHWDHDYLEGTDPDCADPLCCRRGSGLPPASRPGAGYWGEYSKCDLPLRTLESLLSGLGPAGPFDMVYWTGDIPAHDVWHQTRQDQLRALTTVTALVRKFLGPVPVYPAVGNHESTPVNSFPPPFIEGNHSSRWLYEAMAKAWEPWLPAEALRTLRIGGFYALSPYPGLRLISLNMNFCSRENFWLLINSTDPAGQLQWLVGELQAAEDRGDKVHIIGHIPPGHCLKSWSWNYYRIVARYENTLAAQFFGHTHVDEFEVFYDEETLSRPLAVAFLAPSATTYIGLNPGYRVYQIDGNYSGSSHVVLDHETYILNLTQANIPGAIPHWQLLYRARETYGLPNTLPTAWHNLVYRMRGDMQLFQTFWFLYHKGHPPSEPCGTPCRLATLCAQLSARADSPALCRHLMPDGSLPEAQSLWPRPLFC
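Fluorogenic HMU-PC substrate (9 uM final) is turned over by placental ASM in 60 min at 37 C after a 10 min compound preincubation. Reaction ended by alkaline stop (pH 10), with fluorescence read at 386/447 nm.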
IL-1B inflam inh: blocks inflammasome-driven IL-1 beta release | THP-1 LPS/ATP IL-1B secretion, AlphaLISA, 16 h; stronger effect = lower value | activity change, % at 57.5 µM | hit rate 4.7% among 360,000 | AID 743279; in the data active = activity change below about -50%; inconclusive = mostly about -30% to -49%; also: % is scaled to controls: 0 for no effect and ±100 for the full control effect
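Secreted IL-1B measured by AlphaLISA bead assay after 16 h compound exposure of THP-1 cells; compounds (final up to 57.5 uM) added 1 h before LPS (250 ng/mL) and ATP (1.25 mM) stimulation; lower signal means less secretion.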
TGFb SMAD3 inh: TGF-b pathway inhibition | Potency, µM (highest dose often 46.1 µM), for the others: top-dose activity, negative = inhibition, hits mostly inhibitors | hit rate 1.2% among 410,000 | AID 588855 | HepG2 CAGA-GFP TGF-b/SMAD3 reporter, GFP fluorescence, 18 h; TGF-beta stimulated, 500 pg/mL final; also: potency is read from the fitted curve at half-maximal effect; % is scaled to controls: 0 for no effect and ±100 for the full control effect; nearly all actives have a fitted effect of over 65% in size
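First, reporter cells (HEPG2 CAGA-GFP) rested 2 h at 37 degrees C. Next, compounds were pinned in and TGF-beta added to 500 pg/mL final. After 18 h, GFP was imaged per cell and summed per well.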
Numbers without * were called inactive; i = inactive; ? = inconclusive; · = no result shown; [ ] = dose if it differs, or a comment. Compounds with a hit are over-represented: about 19% of the library has one in this group of screens. Unless noted, calls follow the shape of the dose curve; as a rule, active = well fitted curve in the direction sought with a large enough effect; inconclusive = small, poorly fitted or top-dose-only effect, or another doubt; inactive = no such curve, though single readings can be large; an effect the other way counts as inactive or inconclusive.

SMILES | HepG2 viability | TDP1 cell noCPT | DT40 TDP1 CPT | ASM inhibitor | IL-1B inflam inh | TGFb SMAD3 inh
C[C@@H]1CN([C@@H](C)CO)S(=O)(=O)c2ccc(Br)cc2O[C@H]1CN(C)C(=O)Cc1cccnc1 | -17.2% | -3.3% | -1.4% | · | 11.0 | -2.0%
COc1cc(/C=C2/CCc3ccccc3C2=O)cc(OC)c1OC | -8.4% | 14.6µM* | ? | -4.8% | -99.0* | -21.5%
COc1ccc(-c2cc(NC(C)=O)c3ncc(-c4ccccc4)n3c2)c(OC)c1 | 2.7% | -83.3% | ? | · | -25.8 | ?
CC(=O)c1cccc(Nc2c3c(nc4ccccc24)CCC3)c1 | -28.2% | 2.06µM* | 2.06µM* | -0.6% | 68.5 | ?
Cc1cccc(N=C2NC(=O)/C(=C/C=C/c3ccco3)S2)c1 | 1.9% | 23.1µM* | 13µM* | -24.2% | -9.7 | -22.3%
CCCOc1ccc(C(O)(CCC)CCN2CCCCC2)cc1 (stereo not drawn) | -16.8% | 23.1µM* | 20.6µM* | 1.9% | -9.7 | -17.3%
COC(=O)C[C@H]1c2ccc(C(F)(F)F)cc2S(=O)(=O)N1Cc1ccccc1 | 4.3% | ? | 0.9% | 1.9% | -1.8 | -1.5%
Cc1ccccc1Cn1c(=O)n(CCc2ccccc2)c(=O)c2sc3ccccc3c21 | 1.8% | -3.9% | 0.5% | · | · | -8.0%
O=C(c1ccccc1)N1CCC(c2nc(-c3ccc(S(=O)(=O)NCC4CCCO4)cc3)no2)CC1 (stereo not drawn) | 4.1% | 10µM* | 10.3µM* | 2.9% | -72.0* | -4.5%
COc1ccc([C@H]2/C=C\CN(S(=O)(=O)c3ccc(C)cc3)[C@@H](C)C(=O)N2Cc2ccc(F)cc2)cc1 | 3.5% | ? | 18.4µM* | -3.7% | 26.0 | ?
CCc1noc(C)c1C(=O)N1CCN(S(=O)(=O)c2cccs2)CC1 | -16.4% | 3.3% | 7.2% | -2.1% | 16.1 | 9.0%
COc1cccc(NC(=O)C2CCC(CNS(=O)(=O)c3ccc4c(c3)CC(C)N4C(C)=O)CC2)c1 (stereo not drawn) | -27.9% | 18.4µM* | 23.1µM* | -8.5% | 23.8 | -24.5%
COc1ccc(Cn2c(CCC(=O)Nc3ccc(Br)c(C)c3)nc3cccnc32)cc1 | -28.5% | ? | ? | · | · | ?
CCOc1ccccc1NC(=O)c1ccc(Cl)c(NC(=O)CC(c2ccccc2)c2ccccc2)c1 | -7.9% | ? | 18.4µM* | -6.0% | 9.9 | -21.6%
Cc1cc(C(=O)CSc2ncccn2)c(C)n1-c1cccc(F)c1 | -2.1% | ? | -6.8% | 2.0% | -3.0 | 0.0%
O=C1Cc2ccccc2Sc2c(OCCN3CCCCC3)cccc21 | -22.3% | ? | ? | 29.1% | -72.1* | 1.2%
COc1cccc(C(C)(O)c2nc(-c3ccc(F)c(Cl)c3)cs2)c1 (stereo not drawn) | -67.1% | ? | ? | · | -23.3 | ?
CN1CCN(c2nc(-c3ccccc3)nc(-c3ccc(F)cc3)c2C#N)CC1 | -1.7% | ? | ? | -7.3% | -61.3* | -7.4%
CCOc1ccc(-c2cccc(NS(=O)(=O)c3ccc([N+](=O)[O-])cc3)c2)nn1 | 2.2% | -6.0% | ? | · | 9.3 | -28.5%
Cc1cc(N2CCOCC2)nc2ccc(NC(=O)CCC(=O)N3CCN(c4ccccc4F)CC3)cc12 | 2.5% | 14.6µM* | ? | i | 7.1 | -2.0%
CC(Oc1ccc(F)cc1)C(=O)Nc1cc(S(=O)(=O)N2CCOCC2)ccc1N1CCCCC1 (stereo not drawn) | -1.0% | 16.4µM* | ? | -5.0% | -19.4 | -11.3%
O=C(CCN1CCN(S(=O)(=O)c2ccc(Cl)cc2)CC1)Nc1ccc(F)cc1 | -14.0% | -21.2% | -24.7% | 2.0% | 12.0 | ?
O=C(O)c1ccccc1OC(=O)C12CC3CC(CC(C3)C1)C2 | 0.0% | -1.8% | 10.9% | -1.9% | 22.9 | 2.2%
C=CC[C@@H](Cc1ccc(F)cc1)C(=O)OC[C@H]1CCCN1C(=O)[C@@H](CC=C)CC(=O)N[C@H](CO)Cc1ccccc1 | -3.0% | ? | ? | -9.4% | -16.2 | ?
O=[N+]([O-])c1cc(-c2ccc(/C=N/c3nc4ccccn4c3-c3ccco3)o2)ccc1Cl | -25.4% | 23.1µM* | ? | 153.9% | ? | -5.3%
SMILES | HepG2 viability | TDP1 cell noCPT | DT40 TDP1 CPT | ASM inhibitor | IL-1B inflam inh | TGFb SMAD3 inh
O=C(NCC(c1cccnc1)N1CCN(c2ccccc2F)CC1)c1ccco1 (stereo not drawn) | -16.3% | 23.1µM* | ? | 3.5% | 39.5 | -12.6%
COc1ccc(Cn2ccc3nc(C)c(C(=O)NCc4ccc(OC)cc4OC)cc3c2=O)cc1 | -26.8% | -29.0% | -26.8% | · | · | -25.7%
Cc1ccc(C(=O)c2cc(C)sc2NC(=O)CN2CCN(C(=O)c3ccco3)CC2)cc1 | 10.5% | 18.4µM* | ? | -14.9% | -68.7* | -23.3%
CC1CCC(C(C)C)C(OCC(O)C[N+]2(C)CCCCC2)C1 (stereo not drawn) | 2.3% | 11.6µM* | ? | -0.4% | 0.0 | -0.6%
CCCCCSc1nnc(N)s1 | -16.7% | 5.4% | -26.2% | 3.3% | 2.8 | -20.6%
Cc1cc(NC(=O)CCN2CCN(C)CC2)ccc1Br | -10.3% | 8.7% | 17.4% | -1.8% | -15.7 | 10.0%
CC(C)(C)n1ncc2c(=O)n(Cc3ccccc3C(F)(F)F)cnc21 | -2.9% | · | · | · | · | 6.1%
CC(O)(COc1ccccc1)c1ccc2c(c1)CN(Cc1ccc3nsnc3c1)CCO2 (stereo not drawn) | · | -26.5% | -1.8%[9.04 µM] | · | · | ·
Fc1cccc(Cl)c1C1SCc2nc3ccccc3n21 (stereo not drawn) | -18.5% | 14.6µM* | 16.4µM* | · | 23.7 | ?
CN1CCN(c2ccc(CNC(=O)c3ccc(-c4ccc(F)c(F)c4)c4ccoc34)cc2)CC1 | -30.3% | 18.4µM* | ? | · | -17.5 | 9.0%
COc1ccc(CCNS(=O)(=O)c2ccc([N+](=O)[O-])cc2)cc1OC | -10.1% | -27.8% | -1.8% | 4.7% | 19.3 | -23.8%
